The panel holds about 83,000 compounds, 20% with a hit somewhere; the sample as a whole holds those more often.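 Negative percent growth values reflect cell death: -40 means 40% of the cells present at the start died, and -100 means all died.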 Unmarked numbers belong to inactive results. Calls of active or inactive are those of the source.
What follows are molecules tested on PC-3 prostate (assay: NCI-60 one-dose screen, 48 h (100 = growth as untreated, 0 = no growth, -100 = all killed)). Details: 10 µM unless noted.
Protocol: Growth inhibition of the PC-3 human tumor cell line is measured as a screen for anti-cancer activity. Cells are grown in 96 well plates and exposed to the test compound for 48 hours. Compounds are tested at a single concentration, which is 10^-5 M for most compounds. The reported endpoint is percent growth (GI% or GIPRCNT), where numbers from 0 - 100% represent growth inhibition, and numbers from -100% - 0 represent cell death. For example, a value of 40 represents 60% growth inhibition. A value of 0 means no net growth occurred over the course of the experiment. A value of -40 indicates 40% of cells at the beginning of the experiment died by the end of the experiment. A value of -100 means all cells are dead at the end of the experiment.
NCI-60 Human Tumor Cell Lines Screen was performed using the standard one-dose NCI protocol, which is described in more detail at https://dtp.cancer.gov/discovery_development/nci-60/default.htm.
Compounds with GIPRCNT values below 10 were considered active. Activity score was based on GIPRCNT using the following formula: […]
Score is 0 for GIPRCNT values of 100 or above, 50 for GIPRCNT values of 0, and 100 for GIPRCNT values of -100.
`CCCCCCCCCCCCCCCCCCOc1ccc(CC(=O)OCC[N+]2(C)CCCCC2)cc1` gave a growth of 92.2%. `COc1ccn2c(C(C)=O)cc(C(=O)c3ccc4c(c3)Sc3ccccc3N4)c2c1` was tested, and the growth was 23.8%. With `Cc1c(C(=O)NCCCc2ccccc2)sc2ncc(-c3ccc(Br)cc3)n12` the growth was 102%. Work on `CCCCC[C@H](O)C/C=C1/C(=O)C=C[C@@H]1C/C=C\CCCC(=O)OC` yielded a growth of 26.5%. In the case of `O=C(Nc1ccc(Cl)cc1F)c1cc(Cl)ccc1O`, the growth is reported as 0.161% (active). With `c1cc(-c2nnc(SSc3ncnc4nc[nH]c34)o2)ccn1` the growth was 51%. Molecule `Cc1nn(-c2ccccc2)c(-n2ccnc2)c1/C=N/Nc1nc(-c2ccc(F)cc2)cs1` has a growth of 65.5%. Work on `CCOC(=O)c1cn2ncnc(Oc3ccc(NC(=O)NCCN(CC)CC)c(Cl)c3)c2c1C` yielded a growth of 66.1%. With `COc1ccc2sc3c(NCCO)nc4ccccc4c3c(=O)c2c1` the growth was 91.4%. Work on `N#CC1=C(N)Oc2c(sc3c(Br)cccc23)C1c1ccc(Br)cc1` (stereo not given) yielded a growth of 15.3%. In the case of `C[C@H]1[C@H]2[C@H]3CC[C@@H]4[C@@]5(C)CC[C@H](O)C(C)(C)[C@@H]5CC[C@@]4(C)[C@]3(C)CC[C@]23CO[C@]1(C)[C@@H](C(=O)/C=C\c1cccnc1)C3`, the growth is reported as 21.3%. With `Cn1cc(-c2ccc3cc(-c4ccc(CC(=O)Nc5cc(C(C)(C)C)nn5C)cc4)cnc3c2)cn1` the growth was 3.81% (active). Work on `COc1cc(C(=O)/C=C/c2c(Cl)nc3sccn23)cc(OC)c1OC` yielded a growth of 70.5%. `Cc1cc(O)c(C2=NN(c3ccc(S(N)(=O)=O)cc3)C(c3ccccc3O)C2)cc1Cl` (stereo not given) was tested, and the growth was 9.8% (active). For `COc1c(C2CC(=O)Nc3c2c(C)nn3-c2nc3ccccc3[nH]2)cc2c(c1OC)OCO2` (stereo not given), the growth was 48.4%. Molecule `C=C1CC[C@@]2(C#N)[C@H]3[C@H](CC[C@@H]2C)[C@@H](C)C[C@@H](CC(C)(C)C#N)[C@H]13` has a growth of 23.2%. In the case of `CC(C)n1cnc2c(Nc3cccc(Cl)c3)nc(N[C@H]3CCCC[C@@H]3N)nc21`, the growth is reported as 54.3%. Molecule `Cc1c(C(=O)/C=C/Nc2c(Cl)cc(S(N)(=O)=O)cc2Cl)sc2nc3ccccc3n12` has a growth of 104%. With `COc1c(B(O)O)cc(F)cc1-c1nc2ccc3[nH]ncc3c2c2c1CCCC2` the growth was 13.3%. `Nc1ccc(Sc2ccc([N+](=O)[O-])c3nonc23)cc1` was tested, and the growth was 87.1%. Work on `NCCNc1nc2ccccc2c2c(=O)c3cc(F)ccc3sc12` yielded a growth of 80.2%. For `O=C(Nc1c2ccccc2nc2ccccc12)c1ccccc1CN1C(=O)c2ccccc2C1=O`, the growth was 37.2%. `O=C(O)c1cn(C2CC2)c2cc(N3CCN(C(=O)Nc4nc(-c5ccccc5)cs4)CC3)c(F)cc2c1=O` gave a growth of 11.3%. Work on `COc1cccc(Oc2ccccc2NC(=O)CNC(=O)c2cccc3ccccc23)c1` yielded a growth of 26.2% [5 µM]. Molecule `CN(C(=O)NCc1cccc(F)c1Cl)[C@H](COC(=O)Nc1cc2ccccc2cn1)CC(O)CO` (stereo not given in full) has a growth of 80.8%. For `Cc1cc(=O)[nH]c(=O)n1Cc1cn(-c2c3ccccc3nc3ccccc23)nn1`, the growth was 97.3%. In the case of `COC1=C(C)C(=O)c2c(c(CCCl)c3n2CCC3OC(C)=O)C1=O` (stereo not given), the growth is reported as -10.6% (active). `C/C(=N/NC(N)=S)c1sc(Nc2cccc(Cl)c2)nc1C` was tested, and the growth was 74.8%. `COC(=O)/C=C1\S/C(=N\Nc2ccc([N+](=O)[O-])cc2[N+](=O)[O-])N(C2CCCCC2)C1=O` was tested, and the growth was 18.4%. `Cc1ccc(C(=O)NN2C(=O)CSC2c2ccc(Cl)cc2)cn1` (stereo not given) showed a growth of 87.5%. With `O=[N+]([O-])c1ccc(Cl)c(-c2cc(CCCCO)on2)c1` the growth was 104%. Molecule `Cc1ccc2sc3c(NCCN)nc4ccccc4c3c(=O)c2c1` has a growth of 79.5%. `N#Cc1cccc(NC(=O)c2cc(-c3ccc(F)cc3F)ccc2O)c1` showed a growth of 20.3%. `COc1ccc(-c2cc(-c3ccc(Cl)cc3)c(C#N)c(=O)n2CCCCCC(=O)Nc2ccccc2N)cc1` was tested, and the growth was 39.5%. Work on `C=C1CC[C@H](C(C)C)[C@@H]2[C@H]1[C@H]1CC(=C)[C@@H](O)CC[C@@](C)(O)[C@@H]2O1` yielded a growth of 89.9%. `CCOC(=O)C1=C(N)Oc2c(sc3c(C)cccc23)C1c1ccc(Cl)cc1` (stereo not given) gave a growth of 16.6%. `O=C(Nc1ccc(-c2nc(-c3cccc(OCCN4CCOCC4)c3)c(-c3ccnc(Br)c3)[nH]2)cc1)c1ccccc1` gave a growth of 18.3%. For `CCOC(=O)CC1C(COC(=O)NC)OC(n2cnc3c(NC(=O)Nc4ccccc4)ncnc32)C1O[Si](C)(C)C(C)(C)C` (stereo not given), the growth was 32.4%. With `COc1cc(C2CC(c3ccc(SC)cc3)=NN2C(C)=O)cc(OC)c1OC` (stereo not given) the growth was 58.3%. Molecule `Cc1oc2nc[nH]c(=O)c2c1C(=O)/C=C/c1ccc(Br)cc1` has a growth of 25.5%.

Reference: PubChem BioAssay (NCI)
